# Screening results deposited in PubChem by several laboratories.
# Mdm2-MdmX inh: human Mdm2/MdmX binding inhibition | O15151+Q00987 | SaOS-2 split-luciferase Mdm2/MdmX complementation, luminescence | inhibition, % at 8 µM | 330,000 compounds, 3% hits;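 active = inhibition of at least 50% at 8 µM in the primary screen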
# Target sequence (O15151 whole entry, looked up): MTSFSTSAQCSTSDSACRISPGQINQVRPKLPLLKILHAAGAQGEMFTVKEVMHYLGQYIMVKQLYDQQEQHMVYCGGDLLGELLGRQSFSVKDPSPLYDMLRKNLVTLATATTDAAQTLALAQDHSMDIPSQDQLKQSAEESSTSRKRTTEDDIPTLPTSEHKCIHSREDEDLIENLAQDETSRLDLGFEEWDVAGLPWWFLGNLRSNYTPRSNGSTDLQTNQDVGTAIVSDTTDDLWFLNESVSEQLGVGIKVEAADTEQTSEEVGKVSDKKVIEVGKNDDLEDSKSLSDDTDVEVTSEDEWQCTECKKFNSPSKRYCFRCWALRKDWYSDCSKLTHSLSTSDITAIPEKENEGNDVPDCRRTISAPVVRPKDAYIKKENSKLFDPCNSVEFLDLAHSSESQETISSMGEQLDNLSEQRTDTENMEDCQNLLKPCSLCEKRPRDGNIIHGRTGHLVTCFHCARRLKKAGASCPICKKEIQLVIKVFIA
# Target sequence (Q00987 whole entry, looked up): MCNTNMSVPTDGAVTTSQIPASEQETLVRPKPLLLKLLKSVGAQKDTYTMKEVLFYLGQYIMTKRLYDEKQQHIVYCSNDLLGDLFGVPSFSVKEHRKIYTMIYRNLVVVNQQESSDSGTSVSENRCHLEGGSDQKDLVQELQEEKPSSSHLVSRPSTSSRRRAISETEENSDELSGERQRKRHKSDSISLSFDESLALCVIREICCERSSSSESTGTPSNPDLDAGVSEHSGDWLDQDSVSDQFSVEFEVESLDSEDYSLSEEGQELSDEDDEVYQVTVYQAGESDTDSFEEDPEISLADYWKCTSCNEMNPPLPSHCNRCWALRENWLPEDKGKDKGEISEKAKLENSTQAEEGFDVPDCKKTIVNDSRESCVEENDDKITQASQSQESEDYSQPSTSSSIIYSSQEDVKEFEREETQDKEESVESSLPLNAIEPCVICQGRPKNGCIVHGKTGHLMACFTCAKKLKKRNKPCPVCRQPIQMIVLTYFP
# Beta cell apopt: beta cell apoptosis inhibition | INS-1E cytokine-induced death, ATP luminescence, 48 h; percent of positive-control rescue, neutral wells zero | protection from apoptosis, % (no concentration beside the values) | 300,000 compounds, 0.8% hits | AID 435005;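 active = Every replicate reaches about 75%, or at least half do and their mean reaches it too, limit read from the data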;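 also: 0% = cytokine-treated negative control wells and 100% = positive control rescue; higher means more ATP so stronger rescue from cytokine killing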
# aSyn 5UTR inh: 5' untranslated region of α-synuclein, MLPCN primary screen; alpha-synuclein 5'UTR reporter, inhibitor activity; inhibition, % (tested at 7.5 µM); 300,000 compounds, 0.82% hits; in the data active = inhibition above about 60%;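 also: H4 neuroglioblastoma cells stably carrying SNCA 5'UTR luciferase fusion; 0% = DMSO wells and 100% = positive control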
# CSC inhib: blocks cancer stem cells | AID 2717 | inhibition, % at 7.5 µM | 300,000 compounds, 1.1% hits | cancer stem cell-like cells viability, luminescence; in the data active = inhibition above about 75%; tested in HMLE shEcad cells
# Bfl-1 A1 inh: inhibitors of the anti-apoptotic protein A1, read as caspase activation; MEF A1-2A-BIM cells, Caspase-Glo 3/7 luminescence, 3 h; percent of clofoctol response, vehicle zero; caspase activation, % (concentration not given with the values); 330,000 compounds, 0.066% hits;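 active = over half of replicate activation scores above 10%, or exactly half above 10 with the replicate mean above 10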
# Mdm2-MdmX conf: confirmation of human Mdm2/MdmX interaction inhibitors. shares compounds with Mdm2-MdmX inh. Mdm2-MdmX binding, luminescent assay. inhibition, % at 8 µM. 10,000 compounds, 55% hits. AID 489028; in the data active = inhibition above about 40%
# Full FLuc ctr: inhibits full-length luciferase, flagging false Mdm2/MdmX hits | shares compounds with Mdm2-MdmX inh | SaOS-2 full-length luciferase counterscreen, luminescence | inhibition, % at 8 µM | 6,200 compounds, 77% hits | AID 504607;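 active = mean inhibition at 8 µM reaching about 37%, which flags the compound as non-specific, limit read from the data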;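 also: p53-null SaOS-2 cells with luciferase driven by a doxycycline-inducible promoter; compound on cells about two nights before reading with doxycycline added after day one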
# * marks the source's active call; other numbers are inactive results; u = inconclusive; x = no result given. Only some compounds are listed: those with a hit (about 4.1% of all), similar ones and a draw of the others.
SMILES,Mdm2-MdmX inh,Beta cell apopt,aSyn 5UTR inh,CSC inhib,Bfl-1 A1 inh,Mdm2-MdmX conf,Full FLuc ctr
Cc1ccccc1C1C(C#N)=C2N=C(N)c3c(sc4c3CCCCC4)N2C2=C1C(=O)CC(C)(C)C2 (stereo not given),39,-4,16,11,0,x,x
Oc1ccccc1N=Nc1nc(-c2ccccc2)c(-c2ccccc2)[nH]1,87*,86*,107*,x,-1,86*,50*
Cc1ccc(N(Cc2cc(=O)[nH]c3ccccc23)C(=O)CCl)c(C)c1,100*,-53,27,48,1,100*,54*
CCN1CCN(c2ccc(S(=O)(=O)N3CCCCC3)cc2NC(=O)/C=C/c2ccc(OC(F)F)cc2)CC1,82*,x,-22,10,0,52*,69*
N#CC1=C(c2ccccc2)/C(=C/c2ccccc2)OC1=O,100*,1,20,-6,-2,75*,49*
CC(C)Oc1ccc(CN2CCC(n3nccc3NC(=O)C3CC3)CC2)cc1,26,-3,-12,-6,0,x,x
O=S(=O)(N(Cc1ccccc1)[C@@H](CO)Cc1ccccc1)N(Cc1ccccc1)[C@@H](CO)Cc1ccccc1,37,2,x,7,2,x,x
COc1cccc(/C=N/NC(=O)CSCC(=O)Nc2ccccc2)c1O,52*,5,43,x,-1,49*,51*
O=C(CCN1C(=O)S/C(=C/c2ccccc2)C1=O)Nc1ccc(O)c(C(=O)O)c1,12,5,5,-4,2,x,x
COc1cc2oc(-c3ccc(O)cc3)cc(=O)c2c(O)c1OC,48,22,-73,18,-1,x,x
CCCNC(=O)c1ccc2nc(-c3ccccc3)c(-c3ccccc3)nc2c1,11,1,4,57,2,x,x
O=S1(=O)N[C@@H](Cc2ccccc2)COc2cc(Br)ccc21,28,x,x,x,x,x,x
CN(CC(=O)Nc1ccc(F)cc1)C(=O)CCc1nc2ccccc2c(=O)[nH]1,13,0,15,1,0,x,x
CC(C)(C)c1ccc(S(=O)(=O)N2CCN(C(=O)C3CCC3)CC2)cc1,31,12,9,-7,0,x,x
O=C(Nc1nc(-c2cccs2)cs1)c1ccc(S(=O)(=O)N2CCCCC2)cc1,38,4,-13,19,0,x,x
Cc1cccc(-c2nnn(Cc3nnc(NC(=O)c4ccccc4)s3)n2)c1,71*,-5,-6,-2,1,-6,x
C=CCOC(=O)c1[nH]c2c(c1C)C(=O)CC(c1ccco1)C2 (stereo not given),63*,-15,69*,7,0,55*,86*
COc1ccc(C[C@H]2CN3C(=NC[C@@H]3Cc3ccccc3)N2CCNC(=O)c2ccc(C)c(Br)c2)cc1,100*,50,7,13,-1,42*,57*
COc1ccc(CCNC(=O)CSc2nc(-c3ccco3)cc(C(F)(F)F)n2)cc1OC,-12,-13,-9,-7,0,x,x
Cc1ccc(N2C(=O)N3[C@H]4c5ccccc5OC[C@@H]4[C@@H](c4ccccc4)[C@@]3(C)C2=O)cc1,52*,-2,35,x,2,17,x
CCSc1nc(N)c(C#N)c(-c2ccccc2Cl)c1C#N,50*,4,28,-4,1,38,66*
N#Cc1nc(NCC(F)F)nc(Nc2cc(F)cc(F)c2)n1,64*,5,x,30,0,58*,28
Cc1ccsc1/C=N/NC(=O)c1cc(-c2ccncc2)nc2ccccc12,58*,4,67*,78*,0,60*,58*
CCC(=O)c1ccc(OCC(=O)NCc2ccccc2CN2CCCC2)cc1,5,-6,x,7,0,x,x
COc1cc(C(=O)Nc2cccc(S(=O)(=O)NCc3ccco3)c2)cc(OC)c1OC,69*,1,x,x,-1,40,98*
SMILES,Mdm2-MdmX inh,Beta cell apopt,aSyn 5UTR inh,CSC inhib,Bfl-1 A1 inh,Mdm2-MdmX conf,Full FLuc ctr
CCOC(=O)c1c(C)[nH]c(C(=O)N/N=C/c2cc([N+](=O)[O-])ccc2O)c1C,57*,35,3,-11,0,71*,55*
CN(Cc1ccc(Cl)cc1)C(=O)CCl,36,-10,-14,24,-1,x,x
Oc1[nH]c2ccccc2c1N=Nc1nc2ccccc2s1,-4,-3,-12,3,-4,x,x
Cc1nc2ccc(NC(=O)c3nn(CC(C)C)c(=O)c4ccccc34)cc2s1,77*,-2,53,1,1,86*,51*
Cc1cc2c(SCC(=O)NCC3CCCO3)ncnc2s1 (stereo not given),8,x,6,x,x,x,x
CN1CCN(C(c2cccnc2)c2ccc3cccnc3c2O)CC1 (stereo not given),31,22,-11,25,0,x,x
O=C1NC(=S)N/C1=C/c1ccc2ccccc2c1,-7,-2,-84,-4,0,x,x
CCOC(=O)c1sc(N(Cc2ccccc2)C(=O)CCl)nc1C,65*,0,-6,9,1,11,x
CC(=O)Nc1cccc(-c2cc(C)c3cc4c(cc3n2)OCO4)c1,-47,x,-89,x,x,x,x
O=C(NCCOc1ccccc1Cl)c1cccc2c1C(=O)c1ccc(Cl)cc1S2(=O)=O,59*,6,x,20,1,-3,x
CN(C)c1ccc(N2C(=NC(=O)COc3ccccc3)SC3CS(=O)(=O)CC32)cc1 (stereo not given),5,-2,-21,2,0,x,x
CCOc1ccc(C(=O)Nc2ccc3nc(N4CCN(CC)CC4)cc(C)c3c2)cc1,55*,14,67*,45,0,38,60*
CC(=O)c1ccc(OCCCC(=O)N2CCN(S(=O)(=O)c3ccc(C(C)C)cc3)CC2)cc1,-1,x,1,-4,-1,x,x
COCCN(C(=O)C1CCCC1)c1c(N)n(Cc2ccccc2)c(=O)[nH]c1=O,9,-6,-7,-3,1,x,x
CN(C)S(=O)(=O)c1cccc(NC(=O)CSc2nc3c(cc2C#N)C(=O)CC(C)(C)C3)c1,57*,-9,28,u,0,51*,52*
OCCN1CCN(c2ncnc3c2c(-c2ccccc2)cn3-c2ccc(Br)cc2)CC1,55*,5,-4,27,0,24,x
